# Experimental data: the supplement of paper PMC8728848
# About 410 targets per protein were measured; listed, in parts, are those with the strongest signals and a random draw of the rest.
# B1: Gal 7 (Homo sapiens) (protein)
# chain: MSNVPHKSSLPEGIRPGTVLRIRGLVPPNASRFHVNLLCGEEGGSDAALHFNPRLDTSEVVFNSKEGGSWGREESGPGVPFGRGQPFEVLIIASDDGFKAVVGDAQYHHFRHRLPLARVRLVEVGGDVQLDSVRIF
# What was measured:
# Test in all cases: glycan array binding signal (z-score within array); higher = stronger binding
# Conditions in all cases: glycan notation: IUPAC condensed, linker removed; mutation: R74S
# [1] = biological target: Fuc(a1-2)Gal(b1-3)GlcNAc(b1-3)[Neu5Ac(a2-6)Gal(b1-4)GlcNAc(b1-6)]Gal(b1-4)Glc
# Summary of the method: (§1)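 The binding signal is a Z-score computed within each array and averaged over linkers. Arrays of the same protein sequence at different concentrations or buffers were also averaged together. Data originate from 3228 arrays in the Consortium for Functional Glycomics database, kept only where the protein sequence was available.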
# Fuc(a1-2)Gal(b1-4)GlcNAc = biological target: Fuc(a1-2)Gal(b1-4)GlcNAc
# Summary of the method: as §1
# [2] = biological target: Fuc(a1-2)Gal(b1-4)GlcNAc(b1-2)Man(a1-3)[Fuc(a1-2)Gal(b1-4)GlcNAc(b1-2)Man(a1-6)]Man(b1-4)GlcNAc(b1-4)[Fuc(a1-6)]GlcNAc
# Summary of the method: as §1
# [3] = biological target: Fuc(a1-2)Gal(b1-4)GlcNAc(b1-3)Gal(b1-4)GlcNAc(b1-2)Man(a1-3)[Fuc(a1-2)Gal(b1-4)GlcNAc(b1-3)Gal(b1-4)GlcNAc(b1-2)Man(a1-6)]Man(b1-4)GlcNAc(b1-4)GlcNAc
# Summary of the method: as §1
# [4] = biological target: Fuc(a1-2)Gal(b1-4)GlcNAc(b1-6)GalNAc
# Summary of the method: as §1
# [5] = biological target: Fuc(a1-2)Gal(b1-4)[Fuc(a1-3)]GlcNAc(b1-3)Gal(b1-4)[Fuc(a1-3)]GlcNAc(b1-3)Gal(b1-4)[Fuc(a1-3)]GlcNAc
# Summary of the method: as §1
# [6] = biological target: Fuc(a1-2)Gal6S(b1-4)Glc6S
# Summary of the method: as §1
# [7] = biological target: Fuc(a1-2)[Gal(a1-3)]Gal(b1-3)GlcNAc(b1-6)GalNAc
# Summary of the method: as §1
# [8] = biological target: Fuc(a1-2)[Gal(a1-3)]Gal(b1-4)GlcNAc
# Summary of the method: as §1
# [9] = biological target: Fuc(a1-2)[GalNAc(a1-3)]Gal(b1-3)GlcNAc(b1-2)Man(a1-3)[Fuc(a1-2)[GalNAc(a1-3)]Gal(b1-3)GlcNAc(b1-2)Man(a1-6)]Man(b1-4)GlcNAc(b1-4)GlcNAc
# Summary of the method: as §1
# [10] = biological target: Fuc(a1-2)[GalNAc(a1-3)]Gal(b1-4)GlcNAc(b1-3)Gal(b1-4)GlcNAc(b1-3)Gal(b1-4)GlcNAc
# Summary of the method: as §1
# [11] = biological target: Fuc(a1-3)[Gal(b1-4)]GlcNAc(b1-6)[Gal(b1-3)GlcNAc(b1-3)]Gal(b1-4)Glc
# Summary of the method: as §1
# Gal(a1-3)Gal(b1-4)Glc = biological target: Gal(a1-3)Gal(b1-4)Glc
# Summary of the method: as §1
# [12] = biological target: Gal(a1-4)Gal(b1-3)GlcNAc(b1-2)Man(a1-3)[Gal(a1-4)Gal(b1-3)GlcNAc(b1-2)Man(a1-6)]Man(b1-4)GlcNAc(b1-4)GlcNAc
# Summary of the method: as §1
# Gal(b1-3)Gal(b1-4)GlcNAc = biological target: Gal(b1-3)Gal(b1-4)GlcNAc
# Summary of the method: as §1
# Gal(b1-3)GalNAc = biological target: Gal(b1-3)GalNAc
# Summary of the method: as §1
# [13] = biological target: Gal(b1-3)GlcNAc(b1-2)Man(a1-3)[Gal(b1-3)GlcNAc(b1-2)Man(a1-6)]Man(b1-4)GlcNAc(b1-4)[Fuc(a1-6)]GlcNAc
# Summary of the method: as §1
# Gal(b1-3)GlcNAc6S = biological target: Gal(b1-3)GlcNAc6S
# Summary of the method: as §1
# [14] = biological target: Gal(b1-3)[Fuc(a1-4)]GlcNAc(b1-6)GalNAc
# Summary of the method: as §1
# [15] = biological target: Gal(b1-3)[Neu5Ac(a2-6)]GlcNAc(b1-4)Gal(b1-4)Glc
# Summary of the method: as §1
# [16] = biological target: Gal(b1-4)GalNAc(a1-3)[Fuc(a1-2)]Gal(b1-4)GlcNAc
# Summary of the method: as §1
# [17] = biological target: Gal(b1-4)GlcNAc(b1-3)Gal(b1-4)GlcNAc(b1-2)Man(a1-3)[Gal(b1-4)GlcNAc(b1-3)Gal(b1-4)GlcNAc(b1-2)Man(a1-6)]Man(b1-4)GlcNAc(b1-4)GlcNAc
# Summary of the method: as §1
# [18] = biological target: Gal(b1-4)GlcNAc(b1-3)Gal(b1-4)GlcNAc(b1-2)[Gal(b1-4)GlcNAc(b1-3)Gal(b1-4)GlcNAc(b1-6)]Man(a1-6)[Gal(b1-4)GlcNAc(b1-3)Gal(b1-4)GlcNAc(b1-2)Man(a1-3)]Man(b1-4)GlcNAc(b1-4)GlcNAc
# Summary of the method: as §1
# [19] = biological target: Gal(b1-4)GlcNAc(b1-3)Gal(b1-4)GlcNAc(b1-3)Gal(b1-4)GlcNAc(b1-2)[Gal(b1-4)GlcNAc(b1-3)Gal(b1-4)GlcNAc(b1-3)Gal(b1-4)GlcNAc(b1-6)]Man(a1-6)[Gal(b1-4)GlcNAc(b1-3)Gal(b1-4)GlcNAc(b1-3)Gal(b1-4)GlcNAc(b1-2)Man(a1-3)]Man(b1-4)GlcNAc(b1-4)[Fuc(a1-6)]GlcNAc
# Summary of the method: as §1
# [20] = biological target: Gal(b1-4)GlcNAc(b1-3)Gal(b1-4)GlcNAc(b1-3)Gal(b1-4)GlcNAc(b1-3)Gal(b1-4)GlcNAc(b1-2)Man(a1-3)[Gal(b1-4)GlcNAc(b1-3)Gal(b1-4)GlcNAc(b1-3)Gal(b1-4)GlcNAc(b1-3)Gal(b1-4)GlcNAc(b1-2)Man(a1-6)]Man(b1-4)GlcNAc(b1-4)GlcNAc
# Summary of the method: as §1
binder,measurement,setting,value
B1,glycan array binding signal (z-score),[1],0.022
same,glycan array binding signal (z-score),Fuc(a1-2)Gal(b1-4)GlcNAc,-0.214
same,glycan array binding signal (z-score),[2],1.07
same,glycan array binding signal (z-score),[3],13.1
same,glycan array binding signal (z-score),[4],0.439
same,glycan array binding signal (z-score),[5],0.209
same,glycan array binding signal (z-score),[6],0.38
same,glycan array binding signal (z-score),[7],-0.325
same,glycan array binding signal (z-score),[8],-0.56
same,glycan array binding signal (z-score),[9],-0.27
same,glycan array binding signal (z-score),[10],-0.239
same,glycan array binding signal (z-score),[11],0.106
same,glycan array binding signal (z-score),Gal(a1-3)Gal(b1-4)Glc,0.28
same,glycan array binding signal (z-score),[12],-0.347
same,glycan array binding signal (z-score),Gal(b1-3)Gal(b1-4)GlcNAc,-0.425
same,glycan array binding signal (z-score),Gal(b1-3)GalNAc,-0.37
same,glycan array binding signal (z-score),[13],0.404
same,glycan array binding signal (z-score),Gal(b1-3)GlcNAc6S,-0.422
same,glycan array binding signal (z-score),[14],-0.149
same,glycan array binding signal (z-score),[15],-0.354
same,glycan array binding signal (z-score),[16],-0.282
same,glycan array binding signal (z-score),[17],3.67
same,glycan array binding signal (z-score),[18],1.49
same,glycan array binding signal (z-score),[19],3.31
same,glycan array binding signal (z-score),[20],5.53
